Test results published in ChEMBL document CHEMBL3988442, “University of Dundee, Small-Polar-MMV Screening Library” (2021).
Among all 48,000 compounds or so, about 13,000 (27%) showed an effect of 50% or more. Some of the results follow.

These compounds were tested on Wolbachia pipientis (assay: Anti-Wolbachia Cell-Based Screen). Conditions: 5 µM.
Type: functional
Design: scale not given: in the data most compounds retested in dose-response had high values

Compound | Percent Effect [%]
c1ccc(N2CCN(Cc3cnc(C4CCCCO4)nc3)CC2)cc1 (centres undefined) | 50.77
CC(C(=O)N1CCN(c2cnccn2)CC1)n1cncn1 (centres undefined) | -0.9189
CC(=O)N1N=C(Cc2ccccc2)OC1C(=O)NCC(=O)OC(C)(C)C (centres undefined) | 112
Cc1cnn(CCCn2ncc(N3CCC(CN)C3)cc2=O)c1 (centres undefined) | -3.735
CC(CS(C)(=O)=O)N(C(=O)Nc1cc(F)ccc1Cl)C1CC1 (centres undefined) | 14.25
Cn1cc(C[C@H]2[C@H](N3CCOCC3)CCN2c2ncc(F)cn2)cn1.O=C(O)C(F)(F)F | -13.6
Cc1nn(C)cc1C(C)Nc1ncc(C(N)=O)cc1Cl (centres undefined) | -11.95
CCS(=O)(=O)N1Cc2ncn(CC3CC3)c2C(COCC2CC2)C1.O=C(O)C(F)(F)F (centres undefined) | 98
O=C(c1cccnc1O)N1CCCN(c2cccnn2)CC1 | -5.126
CC(NCCCn1ccnc1)c1ccc(N2CCOC2=O)cc1 (centres undefined) | -1.07
CC(C)NC[C@@]1(COc2ccccc2)C[C@@H](O)[C@@H](O)C1.Cl | 3.998
CCc1ccc(C(=O)N2C[C@@H]3COC[C@@H](C(=O)NC)[C@@H]3C2)cc1 | -16.14
Cc1ccc(N2C[C@H]3OCC[C@H]3[C@H](C(=O)NCc3ccco3)C2)nn1 | 0.2496
OC[C@H]1CN(Cc2c(Cl)cncc2Cl)C[C@H]1CN1CCCC1 | -2.945
O=C(Cc1ccc(S(=O)(=O)C(F)F)cc1)N1CCC1 | -8.484
CC1CCc2nc(O)c(C(=O)NCc3cccc(F)c3)cc2C1 (centres undefined) | -1.382
Cc1oc(C(=O)O)cc1S(=O)(=O)Nc1ccc(Cl)c(Cl)c1 | -3.012
COCCCN1C(=O)CC[C@H]2CN(c3cc(C(N)=O)ccn3)CC[C@H]21 | -7.921
O=S(=O)(Cc1cc(-c2ccccc2)no1)CC1CCCO1 (centres undefined) | 117.5
CCc1cc(-c2nccn2-c2ccccc2CN2CCOCC2)on1 | 1.321
COc1ccc(C(=O)N2CCOCC(CO)C2)cc1N1CCOCC1 (centres undefined) | 2.678
COC1CN(C(=O)CC(C)C)CCC(=O)N(C)c2ccccc21 (centres undefined) | 94.68
O=S(=O)(CCNCc1ccc(Cl)cc1)N1CCOCC1 | -1.046

Compound | Percent Effect [%]
COC(=O)C(NC(=O)C1CCC1)c1cc(F)ccc1F (centres undefined) | 101.8
O=C(O)C(F)(F)F.O=C(O)C(F)(F)F.c1csc(CN2CCC3(CC2)CCN(CC2CCOCC2)C3)n1 | -8.285
Cc1cc(N2CCC(N3CCOCC3)C2)n2nc(C)c(C)c2n1 (centres undefined) | -1.501
N#Cc1cccc(S(=O)(=O)NC(=O)COCC(F)(F)F)c1 | -9.311
CC(NC(=O)COc1nc(C(C)(C)C)no1)c1ccco1 (centres undefined) | 8.75
O=S(=O)(c1cccnc1)N1CCN(CC(O)c2ccccc2)CC1 (centres undefined) | 2.359
CC(=O)N(C)c1nc(CN2CCCC2Cn2nc(C)cc2C)cs1 (centres undefined) | 89.05
Cc1nc(CN2CCC(N(C)Cc3nnc(C4CC4)n3C)C2)oc1C (centres undefined) | 102.1
CCc1nc(C)c([C@H]2CN(C)C[C@@H]2C(=O)Nc2ccc3[nH]ncc3c2)[nH]1 | 2.29
O=C(O)C(F)(F)F.O=C(c1ccccn1)N1CC[C@H]2[C@H]1CCN2S(=O)(=O)C1CC1 | -10.64
Cc1ccc(NC2CCN(C(=O)c3c(C)noc3C)CC2)nn1 | 4.919
CCc1cnc(CN2CCOC(c3nc(C)n[nH]3)C2)o1 (centres undefined) | -1.85
CCNC(=O)C1(Cc2cc(-c3ccccc3)no2)CCCN(C(C)C)C1 (centres undefined) | 86.79
CCc1ncnc2c1CCN(S(=O)(=O)c1ccccc1)CC2 | 113.2
Cc1nc(CCN)cc(N(C)Cc2nc3ccc(F)cc3[nH]2)n1 | -5.934
Cc1nc(C)n(Cc2cccc(NC(=O)N(C)CCC(C)O)c2)n1 (centres undefined) | -6.821
COC(=O)c1ccc(NC(C)c2ccc3c(c2)NC(=O)CO3)nn1 (centres undefined) | 109.1
Cc1ccc(S(=O)(=O)N2CCOc3ccccc32)cc1C(=O)O | -0.06219
CCn1c(C2CCCN(C(=O)c3ccc[nH]3)C2)nn(CCN(C)C)c1=O (centres undefined) | -8.209
CNC(=O)CN1CCOCC2(C1)CN(Cc1csnn1)CCO2 (centres undefined) | -63.88
O=C(c1coc(-c2ccccc2)n1)N1CCS(=O)(=O)CC1 | -26.15
Cc1cc(CN2Cc3ccccc3CC2c2nnc(C)o2)on1 (centres undefined) | 1.784
CCc1nc2c(N3CCC4(CC3)CC(=O)N(CC)C4)ncnc2o1 | -6.459

Compound | Percent Effect [%]
Cc1oc(C(=O)O)cc1S(=O)(=O)Nc1cc(F)ccc1F | 110.8
Cc1cc(CC(C)Nc2nc(-c3cccnc3)nc3c2CNC3)[nH]n1 (centres undefined) | -2.115
C=Cn1ncc(CN2C[C@@H]3C[C@@H](O)CN3C[C@H]2Cc2ccccc2)c1C | 130.9
CC(NC(=O)Nc1nccs1)c1ccc(S(C)(=O)=O)cc1 (centres undefined) | 7.495
O=C(c1ccc(=O)[nH]n1)N1CC(c2nc(Cc3ccccc3)no2)C1 | -16.23
Cc1oc(C(=O)O)cc1S(=O)(=O)Nc1ccc(Cl)c(F)c1 | -4.199
CCC(C)NC(=O)Nc1ccc(CN2CCOC2=O)cc1 (centres undefined) | 17.46
O=C(Nc1cccc2ccccc12)N1CCC(N2CCSCC2)CC1 | -0.7759
O=C(NCCc1nncn1C1CC1)C1SCCc2sccc21 (centres undefined) | -5.898
Cc1noc(C)c1CN1CC[C@H]2OCC[C@@H](C(=O)NCC3CC3)[C@H]2C1.O=C(O)C(F)(F)F | -0.6103
CNC(=O)C1(CCCc2ccncc2)CCN1.O=C(O)C(F)(F)F (centres undefined) | 127.6
CCc1cnc(NCCS(=O)(=O)CC(C)C)nc1 | -2.356
Cc1nnc([C@H]2C[C@H]3OCC[C@H]3N(S(=O)(=O)C3CC3)C2)o1 | 7.121
COc1ccc(NC(=O)c2ccco2)c(N2CCN(C(C)=O)CC2)n1 | -1.999
COc1ccc(CN2C[C@@H](CN(C)C)[C@@H](CO)C2)c(Cl)c1OC | -2.231
CN(CCc1ccccn1)C(=O)c1cn2c(n1)CNCC2 | -0.4774
Cc1c(C(=O)NCCCS(C)(=O)=O)cccc1-c1ccccn1 | 78.39
Cc1oc(C(=O)O)cc1S(=O)(=O)Nc1ccc(Br)cc1Cl | 96.02
CC(C)N(C)Cc1cn2c(n1)CN(C(=O)Cc1ccccc1)CC2.O=C(O)C(F)(F)F | 114
O=C(O)C(F)(F)F.O=C(O)[C@]12CCCN(C3CCOC3)C[C@H]1CN(c1nncs1)C2 (some centres undefined) | 113.4
O=C(NCCN1CCOCC1)c1ccc(-n2ccc3ccccc32)s1 | -14.37
CCc1nc(CN2CCC(C(=O)N(C)C)CC2)cs1 | -2.315
COCc1noc(CCNc2nc(CC3CC3)nc3c2CCNCC3)n1 | -2.883

Compound | Percent Effect [%]
O=C(CCc1c[nH]cn1)N1CC[C@@H](c2ccc3ccccc3c2)[C@H](O)C1 | -1.023
Cc1cc(CCC(=O)N(C)C)nc(C2CCCCN2)n1.Cl.Cl (centres undefined) | 123.4
COC(=O)c1ccc(N2CCN(C(=O)CCCc3cn[nH]c3)CC2)cc1 | -14.7
Cc1ccc(C(=O)N2CCc3ncnc(C)c3CC2)cn1 | -9.03
O=S(=O)(NCc1ccccc1Cn1cncn1)N1CCCCCC1 | 113.8
Cc1cc(-c2cnc(NC3CC3)nc2-c2ccco2)on1 | 84.65
COc1ccc(N2CCCN(CC(=O)N3CCNC(=O)C3)CC2)cc1 | -7.971
CCc1n[nH]c(C2CN(CCCOc3cccc(C)c3)CCO2)n1 (centres undefined) | 13.14
Cc1nn(C)c2ncnc(N3CCCC(OCc4cccnc4)C3)c12 (centres undefined) | 4.594
Cc1cc(CN(C)C(=O)NCc2ccnc(SC(C)(C)C)c2)no1 | -6.174
CS(=O)(=O)N[C@@H]1COC[C@@H]2CN(Cc3ccco3)C[C@@H]21 | 121.7
CNc1cccc(C2CCN(C(=O)c3cccnc3)CC2)n1 | 107.8
CC(C)Nc1nc2c(cc1C(=O)NCC1CC1)CCN(CC1CC1)CC2.O=C(O)C(F)(F)F.O=C(O)C(F)(F)F | -7.491
CCN1CCCC(O)(CNCc2ccccn2)C1 (centres undefined) | -18.44
O=S1(=O)C[C@@H]2[C@H](C1)N(Cc1ccc3ccccc3c1)CCN2CC1CC1 | -3.143
Cc1nsc(NC(=O)N2CCN(Cc3ccccc3F)C(=O)C2)n1 | -10.42
FC(F)(F)Oc1ccc(-c2noc([C@@H]3Cc4nc[nH]c4CN3)n2)cc1 | -8.285
O=C(NCCN1CCCC1)c1cc2c(s1)CCN2c1ncccn1 | 97.7
COc1ccc(CNC(=O)CNc2cc3c(cc2Cl)OCCO3)cc1 | 11.87
Cc1cc(C(=O)Nc2ccnc(OC3CCOC3)c2)c(C)o1 (centres undefined) | -9.731
Cc1ccc(S(=O)(=O)N2CCOCC2C#N)cc1Br (centres undefined) | -3.449
CCc1nc(CN2CCN(C(=O)c3cc(C)nn3C)CC2)cs1 | -4.839
COc1ccccc1-c1ncc(CN2CCCC[C@H](N(C)C)C2)s1 | -5.387

Compound | Percent Effect [%]
O=C(c1cc(COc2ccc3c(c2)OCO3)[nH]n1)N1CC=CC1CO (centres undefined) | -1.873
COc1c(CNCc2ccc(CS(C)(=O)=O)cc2)c(C)nn1C | 148.4
Cc1noc2ncc(C(=O)N3CCCC(n4ccnc4C)C3)cc12 (centres undefined) | -5.392
CN(Cc1cccnc1)CC1CNCc2nccn2C1 (centres undefined) | -0.6774
COCCN1C[C@@H]2CN(c3ncccn3)C[C@@H]2C1=O | 3.665
COc1cc(N2CC[C@@H]3O[C@@H](C(=O)NCCN(C)C)C[C@@H]32)ncn1 | 104.9
CN(C(=O)C(c1c(F)cccc1Cl)N(C)C)c1nccs1 (centres undefined) | 2.736
CCOCCn1nc(C)cc1C(=O)N1CC(C)(C)[C@@](C)(O)C1 | -27.83
CN(C)c1ncc(CNC(=O)Nc2ccccc2F)n1C | -5.654
COc1cc(N2CC[C@@H]3O[C@@H](C(=O)NC(C)C)C[C@@H]32)ncn1 | 103.8
CC(=O)N1CCO[C@@H]2CN(C(=O)c3ccc4ncccc4c3)CC[C@@H]2C1.O=C(O)C(F)(F)F | -0.4432
CN(C)C(=O)c1nc(-c2ccc(S(C)(=O)=O)cc2)c2ccccn12 | 94.54
O=C(NCc1ccccn1)c1cc2n(n1)CCNC2 | 99.68
O=c1[nH]nc2c(N3CCOCC3)nccn12 | 105.6
Cc1cc2n(n1)CC(CNCc1cnn(C)c1)CN2 (centres undefined) | -3.792
CSCC(C)(O)CNC(=O)c1ccc(F)cc1Br (centres undefined) | -10.01
Cc1nc(CN2CCN(C(=O)c3ccnc(N(C)C)c3)CC2)cs1 | 110.9
CC(C)NC(=O)N1CCC(c2nnc3ccc(C(=O)N(C)C)cn23)C1 (centres undefined) | 2.89
Cn1nc2c(cc1=O)CN(Cc1ccc(-n3cccn3)cc1)CC2 | 6.074
CCn1cnnc1C1CCN(C(=O)c2ccc(Cl)cc2OC)CC1 | 99.28
O=S1(=O)CCC(N(CCc2ccc3c(c2)CCO3)C2CC2)C1 (centres undefined) | -1.378
N#Cc1cnc(N2Cc3cnn(Cc4ccc(F)cc4)c3C2)nc1N | -0.8846
